Bioassay records: PubChem BioAssay, The Scripps Research Institute Molecular Screening Center
Sampled rows, rich in hits. Any-hit rate of the full collection: about 2.4%.
CHO-K1 Ca ag: counter-screen for M1 agonists: effect in parental CHO-K1 cells; Fluo-8 calcium fluorescence; scaled to maximal ATP response, vehicle zero; activation, % at 3 µM; 360,000 compounds, 0.48% hits; in the data active = activation above about 15%;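 note: untransfected CHO-K1 host cells lacking M1 receptor as counterscreen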
M1 PAM parental: nonselective calcium activators in parental CHO-K1 cells, primary screen, counter-screen for M1 PAM project, cell-based, Fluo-8 calcium fluorescence, full deck, 1536-well; ATP EC20; 0% at ATP EC20, 100% at ATP max; activation, % at 3 µM; 360,000 compounds, 0.02% hits; AID 602247, 2012;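 active = activation above the run cutoff, the mean activation of all test compounds plus 3 SD, cut at about 40% in these data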;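 note: peak over basal fluorescence ratio in a 140 s read after ATP addition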
CHO-K1 Ca antag: counter-screen for M1 antagonists: effect in parental CHO-K1 cells; ATP-induced calcium, Fluo-8 fluorescence; inhibition, % at 3 µM; 360,000 compounds, 0.6% hits;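 active = inhibition above a per-plate cutoff, the plate's mean sample inhibition plus 3 SD, cut at about 24% in these data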;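 note: 0% = DMSO plus EC80 ATP and 100% = DMSO alone without ATP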
CHRM1 PAM: human M1 muscarinic receptor positive allosteric modulators, primary screen, CHO-K1 cells, Fluo-8 calcium fluorescence, 1536-well; Muscarinic acetylcholine receptor M1 (Homo sapiens), P11229; CHO-K1 hM1, ACh EC20; 0% = ACh EC20, 100% = maximal ACh; activation, % at 3 µM; 360,000 compounds, 0.088% hits; AID 588819, 2011; in the data active = activation above about 19%, passing the limit was not always enough
Target sequence (P11229 whole entry, looked up): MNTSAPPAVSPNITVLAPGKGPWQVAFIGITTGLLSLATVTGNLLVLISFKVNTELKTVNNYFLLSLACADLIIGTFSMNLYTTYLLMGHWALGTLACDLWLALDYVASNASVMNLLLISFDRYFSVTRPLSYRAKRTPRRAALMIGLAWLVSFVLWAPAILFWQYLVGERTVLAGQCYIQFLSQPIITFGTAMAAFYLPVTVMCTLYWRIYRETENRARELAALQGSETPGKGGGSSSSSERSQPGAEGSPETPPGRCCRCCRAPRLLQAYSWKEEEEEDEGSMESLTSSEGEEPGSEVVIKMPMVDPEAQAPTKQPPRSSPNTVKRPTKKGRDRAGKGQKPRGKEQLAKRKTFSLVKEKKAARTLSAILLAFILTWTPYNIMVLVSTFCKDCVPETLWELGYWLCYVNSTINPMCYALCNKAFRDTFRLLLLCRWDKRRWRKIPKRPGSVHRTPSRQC
M1 ag: human M1 muscarinic receptor agonists, primary screen, Fluo-8 calcium fluorescence, CHO-K1 cells, HTS; CHO-K1 hM1, agonist mode; 0% DMSO, 100% acetylcholine EC100; activation, % at 3 µM; 360,000 compounds, 0.33% hits; AID 588814, 2011; Muscarinic acetylcholine receptor M1 (Homo sapiens), P11229;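 active = activation above the run's mean compound activation plus 3 SD, cut at about 16% in these data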;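 note: peak over basal fluorescence ratio within a 140 s kinetic read after compound addition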
CHRM1 antagonist: human M1 muscarinic receptor antagonists, primary screen, CHO-K1 cells, Fluo-8 calcium fluorescence, 1536-well. CHO-K1 hM1, ACh EC80 antagonist. inhibition, % at 3 µM. 360,000 compounds, 1.3% hits. AID 588852, 2011;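 active = percent inhibition above its own plate's cutoff, namely the mean of that plate's compound wells plus 3 SD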;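 note: peak over basal fluorescence ratio during 140 s after agonist addition; 0% = ACh EC80 plus DMSO and 100% = DMSO alone without agonist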
Starred values were filed as active, the others as inactive; x = no result given.

SMILES	CHO-K1 Ca ag	M1 PAM parental	CHO-K1 Ca antag	CHRM1 PAM	M1 ag	CHRM1 antagonist
COc1cc(C2Nc3ccccc3C(=O)N2NS(C)(=O)=O)c([N+](=O)[O-])cc1OC (stereo not given)	-0.2	7.4	-7.4	27.3*	-3.1	-4.0
CCC(C(=O)NCCCN1CCN(C)CC1)n1nc(C)n2c(cc3occc32)c1=O (stereo not given)	0.6	9.7	-9.4	2.2	-9.2	-8.8
O=C(Nc1ccc(N2CCOCC2)cc1)c1csc([C@H]2C[C@H](O)[C@@H](CO)O2)n1	0.3	11.8	-5.0	7.4	-1.3	-5.7
CC1(C)CC(=O)C=C(Nc2ccc(O)c(C(=O)O)c2)C1	-0.4	5.7	14.2	29.6*	2.2	-37.9
Cc1occc(=O)c1OC(=O)Nc1ccc(Cl)c(Cl)c1	11.9	6.0	29.2*	-15.5	1.7	25.9
CN(C)CCNc1ncnc2c1ncn2[C@H]1CN(Cc2ccc(-c3ccccc3)cc2)C[C@@H](CO)O1	1.0	12.5	-2.2	3.2	-6.8	-12.9
CC(C)Nc1nc(NC(C)C)nc(NS(=O)(=O)c2ccc(N)cc2)n1	0.0	1.9	-6.9	-4.8	-3.5	0.7
CC(N=C1NS(=O)(=O)c2ccccc21)C(=O)OCC(=O)N(C)C1CCS(=O)(=O)C1 (stereo not given)	0.0	-0.8	2.0	4.4	-2.4	10.6
Cc1ccccc1-c1nc2ccccc2c(=O)o1	-0.7	-10.5	36.2*	12.2	0.8	-19.3
COC(=O)c1ccc(NC(=O)C2CC3CCC2C3)cc1 (stereo not given)	2.0	3.0	-1.6	2.8	-4.4	-2.8
COC(=O)CN(c1cc([N+](=O)[O-])ccc1OC)S(C)(=O)=O	16.8*	8.9	8.0	8.8	-7.7	-9.8
CCOC(=O)C1CCN(Cc2ccc(N(C)C)cc2)CC1	-0.3	-3.5	41.1*	2.2	-1.5	4.3
N#CC1=C(SCC(=O)c2ccccc2)NC2=C(C(=O)CCC2)C1c1ccco1 (stereo not given)	1.3	-5.9	31.1*	-11.9	-4.7	-4.5
N#CCCN1CCN(CCC#N)C1=S	0.7	-0.6	-5.6	-3.0	16.1*	1.1
CCN(Cc1ccccc1)Cc1ccc(OCc2ccccc2)cc1	0.0	-4.1	13.0	-24.3	-8.9	34.6*
CC(=O)Nc1ccc(S(=O)(=O)NC(C)(C#N)C2CC2)cc1 (stereo not given)	1.2	11.9	-17.2	-1.2	-3.8	7.9
CCOC(=O)C1CCCN(Cc2nc(C3CC3)no2)C1 (stereo not given)	0.5	13.8	-8.1	7.0	-1.1	-10.8
CCOC(=O)C1=C[C@@H](C2CCCC2)N(S(=O)(=O)c2ccc([N+](=O)[O-])cc2)[C@H]1c1ccccc1	0.5	-6.7	31.2*	-19.2	-3.6	44.2*
COc1ccc(C(=O)NC(=S)Nc2ccc(S(N)(=O)=O)cc2)cc1	0.0	2.6	4.8	13.8	-9.4	-8.3
COc1ccccc1CC(=O)N1CCN(C(=O)c2ccco2)CC1	0.6	7.3	-7.1	4.4	-3.3	-5.7
COc1ccc(-c2nc3ccccn3c2NCc2ccc3c(c2)OCO3)cc1	3.5	2.5	4.1	-9.1	-1.3	12.9
Clc1ccc2c(NCc3ccccc3)ccnc2c1	16.7*	-0.6	4.8	-9.0	-5.1	-0.8
Cc1cc(C)nc(-n2nc(C)cc2NC(=O)CN2CCCC2)n1	0.6	17.8	-5.2	3.0	-5.3	-3.9
C=CCn1c(SCC(C)=O)nnc1-c1ccc2ncccc2c1	2.2	9.9	2.6	4.1	-2.4	-7.2
COc1ccc(CN2C(=O)/C(=C/c3ccncc3)SC2=S)cc1	3.0	17.5	-1.4	23.7*	4.2	-9.5
SMILES	CHO-K1 Ca ag	M1 PAM parental	CHO-K1 Ca antag	CHRM1 PAM	M1 ag	CHRM1 antagonist
NNC(=S)NCc1ccc2c(c1)OCO2	0.4	21.2	-9.1	13.7	-10.0	-8.5
COc1ccc(-c2cc(C(=O)N(C)Cc3cccc(OC)c3OC)c3ccccc3n2)cc1OC	6.0	-16.6	3.0	-8.1	-2.7	12.9
Fc1ccccc1CNc1nc(-c2cccnc2)nc2ccccc12	0.2	0.9	-12.5	-10.7	-12.2	6.1
CN1CCN(c2nc(-c3cccs3)cc(C(F)(F)F)n2)CC1	1.7	19.7	-9.6	-21.2	-3.5	70.5*
CC1Cc2ccccc2N1S(=O)(=O)c1cccc(C(=O)NCCCO)c1 (stereo not given)	0.6	5.8	4.9	3.1	-3.5	-4.2
COc1ccc(C=O)cc1CSc1ncccc1C(=O)O	-0.1	-10.8	-13.4	11.8	-2.1	-7.9
COc1ccc(-n2sc3c(c2=S)-c2cc(OC)ccc2NC3(C)C)cc1	0.3	6.2	-14.3	-14.2	-4.9	9.1
O=C(c1ccc(Br)o1)N1CCN(CCc2ccncc2)CC1	1.3	-6.3	-14.2	-28.9	-8.3	43.6*
Cc1nn(-c2ccccc2)c2sc(-c3n[nH]c(=S)o3)cc12	-0.8	-6.7	24.6*	8.4	-2.7	3.2
Cn1cc(Br)c(-c2cccc(NC(=O)CC(C)(C)CC(=O)O)c2)n1	0.4	22.6	-8.0	5.7	-4.5	-5.1
CCN(CC)c1ccc(/C=C/c2ccc3ccc(OC)cc3[n+]2CC)cc1	11.0	-25.3	56.9*	-14.1	3.2	48.2*
O=C(O)c1cccc(S(=O)(=O)Nc2ccccc2N2CCOCC2)c1	0.4	-9.6	-10.4	-8.9	-3.1	54.2*
c1ccc(C(c2ccccc2)N2CCN(C(c3ccccn3)c3nnnn3C3CCCC3)CC2)cc1 (stereo not given)	-0.1	-7.2	-4.1	-1.6	-5.2	6.2
COc1ccccc1NC(=O)CSc1nc(O)c(Cc2ccccc2)c(=O)[nH]1	0.2	4.1	3.1	10.6	-3.5	-18.4
O=C(NCC(c1ccco1)N1CCCC1)c1ccc(S(=O)(=O)Nc2ccccc2Cl)cc1 (stereo not given)	0.8	2.8	11.8	-9.5	-7.4	5.1
CCN(CC)CCn1c2ccccc2c2nc3ccccc3nc21	2.1	7.2	-6.2	-4.8	-8.1	-1.3
COCCNC(=O)C1CCC(Cn2c(=S)[nH]c3ccccc3c2=O)CC1 (stereo not given)	0.1	-2.0	30.1*	2.2	1.0	0.9
